Assay results: article PMC4336329 (PLoS ONE, 2015)
Screen size: about 310,000 compounds; about 14,000 (4.5%) showed an effect of 50% or more. The effect is printed as a negative number. Only a selection was taken, and strong results are over-represented in it overall.

What follows are compounds tested against human ether-à-go-go-related gene (hERG) potassium channel (human, UniProt Q12809) (assay: primary screen, population patch clamp on CHO cells stably expressing hERG; higher = less effect of the substance).
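Further: peak tail current of the secondary pulse compared with the same well before compound.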

Sequence of human ether-à-go-go-related gene (hERG) potassium channel (Q12809 whole entry, looked up): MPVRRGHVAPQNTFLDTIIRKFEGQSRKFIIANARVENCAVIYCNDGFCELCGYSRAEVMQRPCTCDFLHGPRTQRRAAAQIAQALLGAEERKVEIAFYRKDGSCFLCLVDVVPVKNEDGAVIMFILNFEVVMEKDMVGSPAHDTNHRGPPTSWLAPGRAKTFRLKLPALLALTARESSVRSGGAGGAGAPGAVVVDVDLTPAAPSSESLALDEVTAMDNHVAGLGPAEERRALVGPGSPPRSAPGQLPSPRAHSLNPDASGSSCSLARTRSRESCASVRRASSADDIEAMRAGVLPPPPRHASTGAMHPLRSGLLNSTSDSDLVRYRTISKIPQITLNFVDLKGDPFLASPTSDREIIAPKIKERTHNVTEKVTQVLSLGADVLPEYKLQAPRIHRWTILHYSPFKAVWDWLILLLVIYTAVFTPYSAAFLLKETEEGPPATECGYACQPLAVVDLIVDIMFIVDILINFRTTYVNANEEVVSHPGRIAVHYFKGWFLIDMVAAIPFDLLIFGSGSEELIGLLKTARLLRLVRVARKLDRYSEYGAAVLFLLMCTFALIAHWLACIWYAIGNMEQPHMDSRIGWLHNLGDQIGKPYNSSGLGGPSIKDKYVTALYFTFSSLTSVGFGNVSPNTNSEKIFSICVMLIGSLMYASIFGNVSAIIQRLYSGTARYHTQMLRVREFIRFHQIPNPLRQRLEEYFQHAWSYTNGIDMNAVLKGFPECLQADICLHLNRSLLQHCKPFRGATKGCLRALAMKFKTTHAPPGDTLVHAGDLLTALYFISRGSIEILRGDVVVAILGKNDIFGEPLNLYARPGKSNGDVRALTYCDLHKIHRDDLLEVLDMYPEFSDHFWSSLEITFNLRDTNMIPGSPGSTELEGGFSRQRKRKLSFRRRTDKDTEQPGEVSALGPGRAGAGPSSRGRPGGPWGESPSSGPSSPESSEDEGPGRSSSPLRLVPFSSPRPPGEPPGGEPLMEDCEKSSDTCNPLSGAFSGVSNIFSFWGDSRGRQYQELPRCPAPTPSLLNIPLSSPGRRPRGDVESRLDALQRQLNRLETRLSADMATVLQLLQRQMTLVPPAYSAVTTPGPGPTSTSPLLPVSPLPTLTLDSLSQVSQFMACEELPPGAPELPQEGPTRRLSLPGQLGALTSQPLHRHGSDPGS

Point of comparison: `CCOC(=O)Nc1ccc(C(=O)c2ccncc2)cc1`, “hERG current change (%, negative = inhibition) at 10uM” value 14.7%. Against it:
- O=C1NC(c2ccccc2)CCC1(Cl)Cl (centres unmarked) — lower, 6.57%
- CCc1ccc(NC(=O)c2cccc(NC3=NC4CS(=O)(=O)CC4S3)c2)cc1 (centres unmarked) — higher, 18%
- CCn1c(=O)n(CC(=O)NCc2ccccc2OC)c(=O)c2ccccc21 — lower, 8.2%
- CC(C)(C)C(=O)C1=C(O)C(=O)N(Cc2ccccc2)C1c1ccccc1Cl (centres unmarked) — lower, 14.1%
- O=C(COc1ccccc1O)N1CCN(C(=O)c2ccco2)CC1 — lower, -24.8%
- COc1ccccc1-c1ccc(=O)n(CC(=O)NC(C)(C)C)n1 — lower, 14%
- COc1cccc2[nH]c3c(N4CCc5ccccc5C4)ncnc3c12 — lower, 4.69%
- CC1(C)Cc2c(sc(NC(=O)C(C)(C)C)c2C#N)C(C)(C)N1 — lower, 3.16%
- CC(=O)Nc1ccc(S(=O)(=O)N2CCN(Cc3cccs3)CC2)cc1.O=C(O)C(=O)O — lower, -7.69%
- N#Cc1ccc(S(=O)(=O)N2CCN(Cc3cccs3)CC2)cc1 — lower, -61.2%
- N#CCCN1CCN(S(=O)(=O)c2ccc(C#N)cc2)CC1 — lower, -10.6%
- O=C(CN1CCN(S(=O)(=O)c2ccc(F)cc2)CC1)NCc1cccs1 — lower, -32.1%
- O=C(CN1CCN(S(=O)(=O)c2ccc(Cl)cc2)CC1)NCc1cccs1 — lower, -59.1%
- O=C(NCc1cccs1)C1CCN(S(=O)(=O)c2ccc(Cl)cc2)CC1 — lower, 4.41%
- Cl.O=C(CN1CCN(c2ccc(F)cc2)CC1)NCc1cccs1 — lower, -15.4%
- O=C(NCc1cccs1)C1CCN(S(=O)(=O)c2ccccc2F)CC1 — lower, 10.4%
- O=C(CN1CCN(S(=O)(=O)c2ccccc2C(F)(F)F)CC1)NCc1cccs1 — lower, -68.1%
- COc1ccc(OC)c(Nc2nc(-c3ccc(O)c(O)c3)cs2)c1 — lower, 10.8%
- CC12CN3CC(C)(CN(C1)C31CCOCC1)C2=O — lower, 11.4%
- CCOc1cc(C(=O)NC2CC(C)(C)NC(C)(C)C2)cc(OCC)c1OCC — higher, 20%
- O=C(NCc1ccco1)C1CCN(S(=O)(=O)Cc2ccccc2)CC1 — lower, -5.29%
- CCOc1ccc(S(=O)(=O)N(C)CC(=O)NCc2ccccn2)cc1Cl — lower, -27.8%
- O=C(CSc1ncn[nH]1)Nc1ccc2c(c1)OCCO2 — lower, -26.9%
- Cc1csc(N)n1 — lower, 7.04%
- Cc1ccnc(NC(=O)CC(c2ccccc2)c2ccccc2)n1 — higher, 30.5%
- Clc1ccc(CSc2cc3c(nn2)-c2ccccc2CC3)cc1 — higher, 23%
- CC1=C(C(=O)OCC2CCCCC2)C(c2ccc(O)cc2)NC(=O)N1 (centres unmarked) — lower, 12.7%
- COC(=O)c1cc(NC2c3ccccc3C(=O)N2c2ccc(Cl)cn2)cc(C(=O)OC)c1 (centres unmarked) — higher, 19.5%
- Cc1ccc(S(=O)(=O)NCC(=O)OCC(=O)c2ccc(Br)s2)cc1 — lower, -52.7%
- Cc1ccc(S(=O)(=O)NCC(=O)OCC(=O)c2cccs2)cc1 — lower, 0.259%
- Cc1ccc(S(=O)(=O)NCC(=O)OCC(=O)c2ccc(Cl)s2)cc1 — lower, 1.12%
- Cc1cccc(CN2C(=O)[C@H]3Cc4c([nH]c5ccccc45)C(C)(C)N3C2=O)c1 — lower, -1.56%
- CS(=O)(=O)NC1c2cccc3cccc(c23)C1Sc1nncn1/N=C/c1ccco1 (centres unmarked) — lower, -21.1%
- COc1ccc(C(=O)N/N=C/c2ccc(OC)c(COc3ccccc3)c2)cc1 — lower, -26.1%
- COc1ccc(C(=O)N/N=C/c2ccc(OC)c(CN3CCCc4ccccc43)c2)cc1 — lower, -11.9%
- COc1ccc(/C=N/NC(=O)c2cccnc2)cc1CN1CCc2cc(OC)c(OC)cc2C1C (centres unmarked) — lower, -40.9%
- COc1ccc(/C=N/NC(=O)c2ccccc2OC)cc1COc1ccccc1[N+](=O)[O-] — lower, 8.94%
- COc1ccc(C(=O)N/N=C/c2ccc(OC)c(CN3CCc4cc(OC)c(OC)cc4C3C)c2)cc1 (centres unmarked) — lower, -76%
- COc1ccc(/C=N/NC(=O)c2cc(OC)c(OC)c(OC)c2)cc1CN1CCc2cc(OC)c(OC)cc2C1C (centres unmarked) — lower, -73.4%
- COc1ccc(/C=N/NC(=O)c2ccc(OC)c(OC)c2)cc1COc1c(F)c(F)c(F)c(F)c1F — lower, 5.91%
- COc1ccc(/C=N/NC(=O)c2ccc(F)cc2)cc1CN1CCc2cc(OC)c(OC)cc2C1C (centres unmarked) — lower, -88.3%
- COc1ccc(/C=N\NC(=O)c2ccccc2[N+](=O)[O-])cc1COc1c(F)c(F)c(F)c(F)c1F — lower, 8.06%
- COc1ccc(/C=N/NC(=O)c2ccccc2[N+](=O)[O-])cc1CN1CCc2cc(OC)c(OC)cc2C1C (centres unmarked) — lower, -63.9%
- COc1ccc(/C=N\NC(=O)c2ccc(F)cc2)cc1COc1ccccc1C(N)=O — lower, -44.3%
- COc1ccc(/C=N/NC(=O)c2ccc(O)cc2)cc1CN1CCCc2ccccc21 — lower, 0.817%
- Cc1nc2cc(NC(=O)Nc3ccc(N4CCOCC4)cc3)ccc2n1C — lower, 6.34%
- COCCn1c(Br)nc2c1c(=O)n(C)c(=O)n2C — lower, 8.14%
- Cc1ccccc1C(=O)N1CCN(c2ccc(NC(=O)c3cccs3)cc2)CC1 — lower, 4.97%
- CC(=O)Nc1ccc(S(=O)(=O)NCC2CCC(C(=O)NCCCN(C)Cc3ccccc3)CC2)cc1 (centres unmarked) — lower, 6.98%
- CCn1c(SCC(=O)NCC2CCCO2)nnc1-c1ccccc1OC (centres unmarked) — lower, 10.9%
- CS(=O)(=O)Nc1ccccc1C(=O)NCC1(N2CCCCC2)CCCCC1 — lower, -8.32%
- O=C(O)c1ccc(NS(=O)(=O)c2ccc(C(=O)Nc3ccccc3)cc2)cc1 — lower, -8.65%
- Cc1ccc(Cn2nnnc2CN2CCC(NC(=O)c3ccc(Br)cc3)CC2)cc1 — lower, -44.7%
- Cc1ccc(Cn2nnnc2CN2CCC(NC(=O)C(C)(C)C)CC2)cc1.Cl — lower, 0.395%
- Cc1ccc(Cn2nnnc2CN2CCC(n3nnc4ccccc43)CC2)cc1.Cl — lower, -53.9%
- Cc1ccc(C)c(CN2CCC(n3nnc4cc(F)ccc43)CC2)c1 — lower, -21.2%
- Cc1ccc(S(=O)(=O)N2CCC(n3nnc4cc(C)ccc43)CC2)cc1 — lower, -28.9%
- Cc1ccc(Cn2nnnc2CN2CCC(n3nnc4cc(C)ccc43)CC2)cc1 — lower, -65.2%
- COc1ccc(CCNC(=O)CSc2nc(N)cc(=O)[nH]2)cc1OC — higher, 29.6%
- Cc1ccc(S(=O)(=O)N(C)C)cc1NC(=O)C(C)N(C)Cc1sccc1C (centres unmarked) — lower, -16.1%
- O=C(COc1ccccc1)Nc1ccc2oc(=O)ccc2c1 — lower, 4.76%
- CCOC(=O)N1CCN(C(=O)c2ccc3c(=O)n(Cc4ccc(Cl)cc4)c(=S)[nH]c3c2)CC1 — lower, 4.36%
- CN(C)c1ccc(N/C=C/C(=O)c2ccco2)cc1 — lower, 4.67%
- Cc1nn(C)c(C)c1CN(Cc1nc(CCC(C)C)no1)C(C)C — lower, 13%
- COC(=O)c1cccc(N(C(=O)CNC(=O)c2ccco2)C(C(=O)NC2CCCC2)c2ccco2)c1 (centres unmarked) — lower, 6.89%
- FC(F)(F)c1cccc(CN2CCCCCC2)c1 — lower, 2.33%
- COc1ccc(F)c(CN2CCC(CO)(Cc3cccc(C(F)(F)F)c3)CC2)c1 — lower, -58.4%
- CSc1cccc(CN2CCC(CO)(Cc3cccc(C(F)(F)F)c3)CC2)c1 — lower, -64.4%
- COc1cc(CN2CCC(CO)(Cc3cccc(C(F)(F)F)c3)CC2)ccc1F — lower, -68.7%
- CCOc1cc(CN2CCN(C(=O)Cc3ccccc3)CC2)ccc1OC.O=C(O)C(=O)O — lower, -37.6%
- CSc1cccc(CN2CCC(CO)(Cc3ccccc3)CC2)c1 — lower, -44.8%
- Cc1c(CN2CCC(CO)(Cc3cccc(C(F)(F)F)c3)CC2)c2ccccc2n1C — lower, -47.2%
- CCOc1cc(CN2CCCCCC2)ccc1OC — lower, -3.28%
- COc1ccc2[nH]c(C(=O)N3CCC(CO)(Cc4cccc(C(F)(F)F)c4)CC3)c(C)c2c1 — lower, 7.98%
- OCC1(Cc2cccc(C(F)(F)F)c2)CCN(Cc2cc(F)cc(F)c2)CC1 — lower, -43.4%
- CCOc1cc(CN2CCC(CO)(Cc3cccc(C(F)(F)F)c3)CC2)ccc1OC — lower, -76.6%
- COc1ccc(C(=O)Nc2ccc(N3CCOCC3)cc2)cc1OC — lower, 1.36%
- Cc1ccc(CC(=O)NCCc2ccc(S(N)(=O)=O)cc2)cc1 — lower, 5.87%
- Brc1ccc([C@H]2CN3CCSC3=N2)cc1.O=C(O)C(=O)O — lower, -35.7%
- COc1ccc(OC)c(NC(=O)c2ccccc2SC)c1 — lower, -40.2%
- CC(C)c1ccc(C2NC(=O)NC3=C2CCc2ccccc23)cc1 (centres unmarked) — lower, -33.5%
- COc1cc(Cl)c(CC(=O)c2c[nH]c3ccccc23)cc1OC — higher, 15.9%
- CC1(C(=O)N2CCC(CO)(Cc3cccc(C(F)(F)F)c3)CC2)CC1 — lower, 4.02%
- OCC1(Cc2ccccc2C(F)(F)F)CCN(Cc2cccc3cnccc23)CC1 — lower, -11%
- CC(=O)c1ccc(C(=O)N2CCC(CO)(Cc3cccc(C(F)(F)F)c3)CC2)cc1 — lower, -74.6%
- COc1ccc(CN2CCC(CO)(Cc3ccccc3C(F)(F)F)CC2)c(F)c1 — lower, -67.3%
- OCC1(Cc2ccccc2C(F)(F)F)CCN(Cc2ccncc2)CC1 — lower, -13.8%
- CN(C)S(=O)(=O)N1CCC(CO)(Cc2cccc(C(F)(F)F)c2)CC1 — lower, -4.25%
